Our source for the INHIBITION values is ChEMBL document CHEMBL4513216, “Probing the Open Global Health Chemical Diversity Library for Multistage-Active Starting Points for Next-Generation Antimalarials” (ACS Infect Dis, 2020).

The whole screen tested about 69,000 compounds, of which about 8,600 (12%) showed an effect of 50% or more. This excerpt belongs to a sample that is enriched for strong results.

The test system of this experiment is Plasmodium berghei. Put plainly: Screen against P. berghei liver stage (PbLuc), transformed with Luciferase, at 10uM. Type of experiment: functional, HepG2. The following applies: tested at 10 uM.
Take `Cc1nc(CNC(C)c2ccc(S(=O)(=O)N(C)C)cc2)no1` (configuration not stated): the INHIBITION worked out at 45.7%.

`CCc1nn(C)c(Cl)c1CN1CCC(Cc2nncn2C)CC1`: the INHIBITION came to -7.25%.

Take `CC1COCCN1Cc1nc(C(C)(C)C)no1` (configuration not stated): the INHIBITION came to 15.2%.

Take `CC(C)N(C)Cc1cn2c(n1)CN(C(=O)Cc1ccccc1)CC2`: the INHIBITION amounted to 72.3%.

Consider `CN(Cc1ccc(-n2cccn2)cc1)Cc1cnc(N(C)C)nc1`, for which the INHIBITION is 37.4%.

As to `COc1cc(CNC(=O)N(Cc2ccc(F)cc2F)C2CC2)ccn1`, the INHIBITION was -15.5%.

Consider `Cc1csc(NC(=O)c2cnc(C3CCCN3)cn2)n1` (configuration not stated), for which the INHIBITION is 80.9%.

For the molecule `O=C(Nc1cccc(Cl)c1)c1nn(C2CCS(=O)(=O)C2)c2c1CCCC2` (configuration not stated), the INHIBITION stood at 79.8%.

Turning to `CCC(=O)NCC(c1ccc(SC)cc1)N1CCc2sccc2C1` (configuration not stated), the INHIBITION turned out to be 28.3%.

As for `Cc1noc(C)c1Cc1nc(N(C)C)no1`, the INHIBITION is on record as 19.9%.

With `COc1cccc(CN2CCC3(CC2)CCN(c2ncc(F)cn2)C3)c1`, the INHIBITION is 40.8%.

Consider `Cc1cnc(CN(C)C2CCCN(Cc3noc(C4CC4)n3)C2)cn1` (configuration not stated), for which the INHIBITION came to 10%.

With `CN(CCc1ccccn1)C(=O)Nc1cccnc1-n1cccn1`, the INHIBITION was -19.2%.

As to `Cc1cc(C(=O)NCCCn2nccc2C2CC2)c(=O)[nH]c1C`, the INHIBITION turned out to be 53.3%.

Take `Cc1c(C(=O)N2CCCC(n3cncn3)C2)cnn1C` (configuration not stated): the INHIBITION amounted to 1.75%.

Turning to `CCNc1cc2c(nn1)CCN(C(=O)c1ccc(C(N)=O)cc1)C2`, the INHIBITION is 41.65%.

Consider `CCc1nccn1C1CCCN(C(=O)c2ccc3nnc(C)n3c2)C1` (configuration not stated), for which the INHIBITION is -6.44%.

On to `CC(C)n1nc2c(cc1=O)CN(Cc1nc(-c3ccoc3)no1)CC2`, for which the INHIBITION was determined as 77.9%.

For the molecule `CCc1nc(CN2CCCCC2C(N)=O)cs1` (configuration not stated), the INHIBITION is recorded as -2.43%.

On to `COCCN1CCc2cc(C(=O)NC(C)C)c(NCC3CC3)nc2CC1`, for which the INHIBITION is 70.8%.

As for `CN(C)C(=O)N1CCOCC2(CCN(c3ccccn3)C2)C1` (configuration not stated), the INHIBITION was -3.1%.

As to `CN1C(=O)CC(c2cnn(C)c2)C12CCN(C(=O)c1ccncc1)CC2` (configuration not stated), the INHIBITION was found to be 42.7%.

In the case of `O=C(NC1CCN(c2ccccc2Br)C1)c1c[nH]nn1` (configuration not stated), the INHIBITION turned out to be 34.2%.

Take `c1cc(C2CCN(c3cnccn3)CC2)ccn1`: the INHIBITION is 18.4%.

For the molecule `CCc1nnc2n1CCN(C(=O)c1cc(Cl)c[nH]1)C2`, the INHIBITION is 24.39%.

Turning to `Cc1ccc(CNCC2CCCn3ccnc32)s1` (configuration not stated), the INHIBITION is recorded as 43.7%.

On to `O=C(CS(=O)(=O)Cc1cc(Cl)c2c(c1)OCO2)N1CCCC1`, for which the INHIBITION worked out at 21%.

As for `Cc1cc(C)n(-c2ccc(CNCc3ccc(F)cc3F)cn2)n1`, the INHIBITION is given as 37.55%.

As to `CC(C)N(C)S(=O)(=O)N(Cc1cccs1)Cc1cccs1`, the INHIBITION came out at 14.6%.

Consider `COCCNc1c(-c2ccc(C)cc2)c(=O)c1=O`, for which the INHIBITION was 25.3%.

For `Cc1oc(C(=O)Nc2ccccc2F)cc1S(N)(=O)=O`, the INHIBITION amounted to 17.5%.

Consider `C[C@H]1C[C@@H]2CCN(Cc3nccs3)C[C@H]2O1`, for which the INHIBITION turned out to be 20.1%.

With `CN(Cc1csc(-c2cccs2)n1)CC(O)CO` (configuration not stated), the INHIBITION is reported as 51.5%.

Regarding `CN(C)C(=O)Cc1ccc(NC(=O)NC2CCCC2)cc1`, the INHIBITION is recorded as -36.6%.

Consider `Cc1csc(NC(=O)c2cnc(C3CCNCC3)cn2)n1`, for which the INHIBITION is reported as 24.4%.

Regarding `CCCn1ncc(CN(CCN(C)C)Cc2ccsc2)c1C`, the INHIBITION is listed as 57.5%.

`COc1ccc(C(C(=O)O)N(C)Cc2c(C)nn(C)c2C)c(C)c1` (configuration not stated): the INHIBITION came out at 26.9%.

As to `CCN(CC(=O)Nc1cc(Cl)ccc1C)C(=O)c1ccc(=O)[nH]n1`, the INHIBITION is 23.2%.

On to `C=C(C)COc1ccccc1C(=O)NCCCc1nnn[nH]1`, for which the INHIBITION is reported as 31.2%.

Consider `c1ccc(O[C@@H]2CN(Cc3nccs3)[C@@H]3CCCO[C@@H]32)nc1`, for which the INHIBITION is on record as 27.6%.

For `COCCNC(=O)C1CN(Cc2nccs2)Cc2ccnn2C1` (configuration not stated), the INHIBITION was determined as 29.9%.

With `CC(C)CCn1c(=O)n(CCn2cccc2)c2cc(C(=O)O)cnc21`, the INHIBITION came out at 36.7%.

`CCc1ccc(C(=O)N2CCCCC2CNS(C)(=O)=O)o1` (configuration not stated): the INHIBITION is -23.5%.

For the molecule `CC(=O)NCCC1CCCCN1S(=O)(=O)c1ccc2ccccc2c1` (configuration not stated), the INHIBITION is recorded as 29%.

For `CC(=O)N(Cc1noc(C)n1)C1CCN(Cc2c(C)noc2C)C1` (configuration not stated), the INHIBITION was determined as -27.8%.

For the molecule `CC(=O)N1[C@H](CN(C)C)C[C@@H]2CN(C(=O)c3cnc(C)cn3)CC[C@@H]21`, the INHIBITION is -50.4%.

As for `CC(C)CN(C)S(=O)(=O)c1ccc(Cl)cc1C#N`, the INHIBITION is recorded as -10.4%.

For the molecule `Cc1cc(C2CCCN2Cc2nc3ccccc3o2)on1` (configuration not stated), the INHIBITION is reported as -12.2%.

Regarding `NC(=O)c1csc(N2CCN(C3CCc4ccccc4C3)CC2)n1` (configuration not stated), the INHIBITION is 47.6%.

Regarding `O=C(c1cnccn1)N1CCCC(Cc2cncc3ccccc23)C1` (configuration not stated), the INHIBITION was found to be -39.4%.

With `CNC(=O)c1cccnc1N1CCN(Cc2ccccc2)C(CCO)C1` (configuration not stated), the INHIBITION turned out to be 3.17%.

In the case of `OCc1ccccc1CNCC1CNc2ccnn2C1` (configuration not stated), the INHIBITION is given as -17%.

For the molecule `CC(C)N(C)S(=O)(=O)N(C)Cc1ccc2c(c1)OCO2`, the INHIBITION stood at 54.3%.

Take `O=S(=O)(CC1CCCN1S(=O)(=O)c1cccnc1)c1ccccc1` (configuration not stated): the INHIBITION was 13.2%.

Regarding `COc1ncc(NS(=O)(=O)c2ccc(OC)c(C)c2)c(OC)n1`, the INHIBITION stood at 69.6%.

As to `CC(=O)N1Cc2nc(C(=O)NCCc3cccnc3)oc2C1`, the INHIBITION is recorded as 70.7%.

Take `CCCC(C)NC1CCN(c2ccc(-n3ccnc3C)cc2)CC1` (configuration not stated): the INHIBITION amounted to 52.1%.
